Assay results: the supplement of paper PMC11624193, “Coupling cellular drug-target engagement to downstream pharmacology with CeTEAM” (Nature Communications, 2024)
Structures can show the parent of a compound that is named as a salt.

The molecules below were run against PARP1 L713F-nLuc biosensor (HCT116) (UniProt P09874) (assay: PARP1 L713F-nLuc/akaLuc ratio relative to DMSO control (biosensor stabilization) (fold change); higher = more PARP1 biosensor stabilization (target engagement / stabilizer), active = hit call of the paper). Conditions: stock concentration (mM; final µM = stock mM x 1): 10; 24 h;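 active = log2 fold change beyond 2 SD from the library mean after excluding viability outliers; inactive = within 2 SD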.
Sequence of PARP1 L713F-nLuc biosensor (HCT116) (P09874 whole entry L713F, looked up): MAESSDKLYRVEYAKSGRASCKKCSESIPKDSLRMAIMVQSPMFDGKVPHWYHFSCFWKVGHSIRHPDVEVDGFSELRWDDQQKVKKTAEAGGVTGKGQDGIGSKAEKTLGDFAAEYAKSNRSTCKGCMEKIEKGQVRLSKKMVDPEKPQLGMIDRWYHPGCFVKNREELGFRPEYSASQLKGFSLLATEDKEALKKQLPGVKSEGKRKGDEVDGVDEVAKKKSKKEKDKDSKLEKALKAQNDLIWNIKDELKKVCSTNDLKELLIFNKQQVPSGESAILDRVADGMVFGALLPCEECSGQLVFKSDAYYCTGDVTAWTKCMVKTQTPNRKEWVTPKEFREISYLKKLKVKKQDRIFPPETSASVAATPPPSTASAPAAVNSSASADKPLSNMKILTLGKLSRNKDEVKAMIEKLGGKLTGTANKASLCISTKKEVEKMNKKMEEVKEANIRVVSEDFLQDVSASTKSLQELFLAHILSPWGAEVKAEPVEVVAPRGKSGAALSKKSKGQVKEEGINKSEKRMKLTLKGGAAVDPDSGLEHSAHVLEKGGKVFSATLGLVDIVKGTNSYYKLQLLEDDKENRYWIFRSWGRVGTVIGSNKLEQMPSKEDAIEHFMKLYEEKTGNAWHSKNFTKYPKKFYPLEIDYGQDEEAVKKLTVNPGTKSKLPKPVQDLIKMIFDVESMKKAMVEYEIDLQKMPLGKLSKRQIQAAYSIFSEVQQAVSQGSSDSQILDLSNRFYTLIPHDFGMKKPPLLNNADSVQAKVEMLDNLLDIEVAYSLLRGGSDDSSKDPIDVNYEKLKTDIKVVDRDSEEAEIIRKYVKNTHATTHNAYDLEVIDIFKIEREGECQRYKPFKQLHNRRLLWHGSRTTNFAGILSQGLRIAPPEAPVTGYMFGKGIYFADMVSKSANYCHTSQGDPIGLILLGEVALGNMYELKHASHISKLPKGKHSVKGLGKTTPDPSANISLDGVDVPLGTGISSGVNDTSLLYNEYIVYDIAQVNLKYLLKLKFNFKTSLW

SMILES	PARP1 L713F-nLuc/akaLuc ratio
CNC[C@@H](O)COc1ccc(Cl)c(-c2nc(-c3c(C)noc3C)c(C)c(N3CC4(CCN(C(=O)OC)CC4)C3)n2)c1	0.955 (inactive)
CC#CC(=O)N1CCC[C@H]1c1nc(-c2ccc(C(=O)Nc3ccccn3)cc2)c2c(N)nccn12 [Acalabrutinib (ACP-196)]	1.28 (inactive)
Cc1nc2cccc(N)c2c(=O)n1C1CCC(=O)NC1=O (stereo not drawn) [Avadomide(CC-122)]	0.983 (inactive)
Cc1cccc(-c2[nH]c(CNc3ccccc3F)nc2-c2ccc3ncnn3c2)n1 [Vactosertib ?(TEW-7197)]	1.18 (inactive)
C=CC(=O)Nc1cccc(CNc2nc(Nc3ccc(N4CCN(C)CC4)cc3OC)ncc2Cl)c1	1.54 (inactive)
COC(=O)c1cc(CN2CCN(C(=N)N)CC2)cc(C(=O)N2CCN(C(=O)c3ccc(C(=N)N)cc3)CC2)c1 [CBB1007 (trihydrochloride)]	0.723 (inactive)
C[C@]1(O)C[C@@H](c2nc(-c3ccc4ccc(-c5ccccc5)nc4c3)c3c(N)nccn32)C1 [Linsitinib (OSI-906)]	0.715 (inactive)
Nc1nc(NC2CC2)cc(-c2cccc(Cl)c2Cl)n1	1.94 (inactive)
